# Over roughly 33,000 sequences, “E-score (-0.5 to 0.5)” has its median near -0.0059; the highest 2% begin near 0.26. This excerpt belongs to a sample that is enriched for the highest values.
# Target: T1, Cin5 (UniProt P40917)
# T1 sequence: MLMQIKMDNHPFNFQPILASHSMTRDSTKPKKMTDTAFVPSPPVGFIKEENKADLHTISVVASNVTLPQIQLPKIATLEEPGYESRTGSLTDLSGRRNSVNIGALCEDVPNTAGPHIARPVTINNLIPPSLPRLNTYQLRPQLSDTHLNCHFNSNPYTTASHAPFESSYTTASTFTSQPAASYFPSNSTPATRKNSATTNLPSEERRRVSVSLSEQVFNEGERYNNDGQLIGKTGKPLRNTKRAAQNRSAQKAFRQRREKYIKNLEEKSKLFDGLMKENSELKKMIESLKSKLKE
# Experiment: PBM E-score (8-mer binding enrichment) (E-score (-0.5 to 0.5)); higher = stronger / more preferred TF binding
# Conditions: protein concentration: 100 nM; construct: GST-full length
# How it was run: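 PURExpress in vitro transcription/translation supplied GST-tagged yeast transcription factors, either full-length or DNA-binding domain. Applied at about 100-200 nM to universal all-10-mer Agilent arrays double-stranded by primer extension, the bound protein was detected with fluorescent anti-GST. E-scores, modified Wilcoxon-Mann-Whitney statistics, were given by the Universal PBM Analysis Suite to ungapped eight-base words pooled with their reverse complements after masliner normalisation.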
row,Sequence,PBM E-score
1,TGACGTCA,0.425
2,AGACAGAT,0.277
3,ATGCTTAG,0.313
4,GCCAGCCA,-0.193
5,CGTTCAAC,0.0923
6,AAATTATG,0.24
7,CGAGCGCA,0.0288
8,ATTATTTG,0.206
9,GATGACAC,0.0142
10,ACCCCGAT,0.155
11,CTTAGGTC,-0.0156
12,CTTAGTAC,0.0461
13,ACTACCAC,0.017
14,GGATCAGA,-0.042
15,AATAATGC,0.145
16,GCACGTAA,-0.00694
17,CTACTAAA,-0.0525
18,AGCAGCGC,-0.0185
19,GACTCTCC,-0.189
20,CAAACTAC,0.0495
21,GTACTTCA,0.279
22,ATCGATTA,0.248
23,GATAAGCC,0.0299
24,ATATAAAA,0.154

row,Sequence,PBM E-score
1,ATAACCAG,0.0194
2,ATTATTGA,0.111
3,CATGATAG,0.0148
4,AATTTATA,0.249
5,AACATTAG,-0.0325
6,TCACGTAA,0.322
7,ACCGCCGC,-0.101
8,AAAAATTA,0.227
9,GGCATCTA,-0.0103
10,AGATTACT,0.182
11,AAGTTGTA,0.178
12,ATGATTAA,0.256
13,AATAGATA,0.269
14,ATTGTCGC,0.0313
15,CATTAATA,0.187
16,ATAATAAG,0.225
17,GTAGTAAA,0.149
18,CGGAAATC,0.137
19,ATACCTAA,0.286
20,CTAATACC,0.104
21,CTATTCCA,0.215
22,CAGCCGCC,-0.0669
23,CCCAAGGC,-0.0737
24,AATATTGG,0.154

row,Sequence,PBM E-score
1,ATACATAT,0.318
2,GATGGTAC,0.0499
3,CGAACAAG,-0.0215
4,ACCAATTG,-0.0132
5,CAATATGA,0.118
6,ATAATTTA,0.332
7,ATTTCTCA,0.0803
8,CGCAACTC,0.103
9,ATGTAAGA,0.274
10,ACATTCGA,0.0628
11,ATATTAGA,0.159
12,TAATGAAA,0.203
13,ATATATAG,0.26
14,GGCTTACC,0.169
15,CAAGGAGG,0.00169
16,GAACATAA,0.198
17,GAGTCGAC,0.063
18,CTCGACCC,-0.157
19,TCACCTAA,0.142
20,GTAAAGTA,0.305
21,AGTATAAC,-0.129
22,GGCTGTAA,-0.129
23,ATATTGAT,0.249
24,GGTAAGCA,0.318

row,Sequence,PBM E-score
1,AGTCCCTA,-0.176
2,GAAAGAAC,-0.0462
3,CATTAGTA,0.188
4,TTATCAAA,0.298
5,GGTATTAC,0.271
6,TAATGATA,0.298
7,GATGTAAA,0.13
8,ACACACCG,-0.137
9,CTGCTTCA,-0.153
10,ATCACATG,0.00787
11,GAACAAAA,0.278
12,GCGCAGAC,-0.178
13,AACTCCCT,-0.142
14,ATTGTTAC,0.276
15,CCGCACAG,-0.0131
16,AAGCTTAG,0.306
17,GTGTGTCA,0.0629
18,ACTCCCGC,-0.0164
19,TACAAATA,0.239
20,CTTGAATA,0.0347
21,CTAGCTTA,0.256
22,CGTAGTGC,-0.0666
